Experimental data published in the supplement of paper PMC10646978.
± gives the standard deviation.

Key:
Settings in all cases: modulator concentration 10 µM
[1] = system: RAW-Dual (murine macrophage reporter line); assay: NF-kB reporter (SEAP) activity fold change vs agonist alone; higher = enhanced NF-kB activity
In short: (§1)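 Overnight stimulation with a PRR agonist followed pre-incubation for 1 hour at 37 °C with compound at 10 μM final. This was done in RAW-Dual murine macrophage reporter cells seeded at 50 000 per well in 384-well plates. NF-κB (SEAP, QUANTI-Blue absorbance at 620 nm) and IRF (Lucia luciferase, QUANTI-Luc luminescence) were read from the supernatant. Each reporter's fold change relative to the mean agonist-only control on the same plate was averaged over replicate plates.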

[2] = system: RAW-Dual (murine macrophage reporter line); assay: IRF reporter (Lucia luciferase) activity fold change vs agonist alone; higher = enhanced IRF activity
In short: as §1

[3] = system: RAW-Dual (murine macrophage reporter line); assay: viability score (confluency relative to resting cells, overnight) (fraction); higher = more viable, active = viable (0.7 or more)
In short: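 Overnight exposure to 10 μM final compound was carried out on RAW-Dual macrophages in 384-well plates. IncuCyte software generated two confluency masks over all wells imaged with IncuCyte. The viability score gives confluency in relation to resting cells. A compound met the cutoff if each mask exceeded 70% of resting cells.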

[4] = agonist: CpG ODN 1826 0.5 ug/mL

| Structure (SMILES) | NF-kB reporter [1, 4] | NF-kB reporter ([1]; agonist: LPS 0.1 ug/mL) | NF-kB reporter ([1]; agonist: MPLA […]) | IRF reporter ([2]; agonist: 3'3'-cGAMP 10 ug/mL) | IRF reporter ([2]; agonist: LPS 0.1 ug/mL) | IRF reporter ([2]; agonist: MPLA […]) | viability score [3] |
| --- | --- | --- | --- | --- | --- | --- | --- |
| O=C(c1ccc(F)c(F)c1Nc1ccc(I)cc1F)N1CC(O)([C@@H]2CCCCN2)C1 | 0.155 ± 0.0087 | 0.0529 ± 0.0032 | 0.123 ± 0.012 | 0.871 ± 0.029 | 4.08 ± 0.27 | 1.81 ± 0.16 | 0.0873 (inactive) |
| CC(=NN1CCN(Cc2cccc3ccccc23)CC1)c1ccc(Cl)cc1 | 0.9 ± 0.086 | 1.06 ± 0.077 | 1.01 ± 0.086 | 1 ± 0.068 | 1.19 ± 0.13 | 0.992 ± 0.12 | 1.01 (active) |
| N#CCCC1(CCC#N)S(=O)(=O)CC(c2ccc(Cl)cc2)CS1(=O)=O | 0.67 ± 0.04 | 0.909 ± 0.056 | 0.623 ± 0.05 | 0.915 ± 0.031 | 1.26 ± 0.087 | 1.04 ± 0.091 | 0.97 (active) |
| Nc1ncnc2c1ncn2C1OC(CO)C(O)C1O (configuration not stated) | 0.951 ± 0.078 | 0.93 ± 0.079 | 1.29 ± 0.13 | 1.15 ± 0.043 | 1.2 ± 0.22 | 1.23 ± 0.27 | 1.04 (active) |
| O=C(NNC(=O)c1sc2cc(F)ccc2c1Cl)Nc1ccc(Cl)cc1 | 1.02 ± 0.081 | 0.995 ± 0.086 | 1.05 ± 0.053 | 0.926 ± 0.15 | 1.02 ± 0.048 | 1.12 ± 0.091 | 1 (active) |
| Cn1nc2c(c1CNS(=O)(=O)CCC(F)(F)F)CCC2 | 0.93 ± 0.077 | 0.805 ± 0.064 | 1.17 ± 0.15 | 1.01 ± 0.049 | 1.32 ± 0.2 | 1.41 ± 0.49 | 0.981 (active) |
| CCOc1ccc(C=NNc2nc(C)cs2)c(O)c1 | 0.949 ± 0.087 | 0.965 ± 0.13 | 1.03 ± 0.073 | 0.624 ± 0.024 | 0.988 ± 0.069 | 0.981 ± 0.15 | 0.999 (active) |
| CC(C)CN(CC(O)C(Cc1ccccc1)NC(=O)OC1COC2OCCC12)S(=O)(=O)c1ccc(N)cc1 (configuration not stated) [Prestw-1802] | 1.53 ± 0.34 | 1.52 ± 0.14 | 1.84 ± 0.15 | 0.872 ± 0.069 | 0.827 ± 0.22 | 0.953 ± 0.14 | 0.981 (active) |
| O=C(Oc1ccc(Cl)c2cccnc12)c1cccc(Cl)c1 | 0.981 ± 0.16 | 1.05 ± 0.093 | 0.926 ± 0.11 | 0.994 ± 0.032 | 1.41 ± 0.21 | 1.45 ± 0.15 | 1 (active) |
| COC(=O)C1=CN(CC2CCCO2)C=C(C(=O)OC)C1c1ccc2c(c1)OCO2 (configuration not stated) | 1.03 ± 0.12 | 1.1 ± 0.093 | 1.02 ± 0.071 | 1.07 ± 0.036 | 1.46 ± 0.16 | 1.12 ± 0.089 | 1.01 (active) |
| Cc1onc(-c2ccccc2)c1-c1ccc(S(N)(=O)=O)cc1 | 1.64 ± 0.26 | 1.08 ± 0.4 | 1.25 ± 0.3 | 1.02 ± 0.031 | 1.02 ± 0.2 | 0.898 ± 0.11 | 0.98 (active) |
| CCOc1ccc2nc(NC(=O)c3ccc(Br)cc3F)sc2c1 | 1.15 ± 0.095 | 1.1 ± 0.098 | 1 ± 0.041 | 0.873 ± 0.071 | 1.05 ± 0.067 | 0.946 ± 0.15 | 0.994 (active) |
| Cc1nc2n(c(=O)c1CCN1CCC(c3noc4cc(F)ccc34)CC1)CCCC2 | 0.741 ± 0.18 | 0.982 ± 0.09 | 0.915 ± 0.06 | 0.891 ± 0.036 | 1.13 ± 0.3 | 1.03 ± 0.13 | 1.01 (active) |
| O=C(NCC1(O)CCOc2ccccc21)c1ccccc1C(F)(F)F (configuration not stated) | 1.85 ± 0.095 | 1.31 ± 0.24 | 1.95 ± 0.67 | 0.687 ± 0.44 | 0.669 ± 0.34 | 0.721 ± 0.084 | 0.574 (inactive) |
| O=C1CCCC2=C1C(c1ccc(C(F)(F)F)cc1)Nc1ccc(C(=O)c3ccccc3)cc1N2 (configuration not stated) | 0.885 ± 0.08 | 1.19 ± 0.068 | 0.759 ± 0.045 | 1.55 ± 0.091 | 1.36 ± 0.14 | 1.04 ± 0.12 | 0.942 (active) |
| c1ccc(CC(=NNc2ccccc2)c2ccc(-c3ccccc3)cc2)cc1 | 0.855 ± 0.091 | 0.879 ± 0.069 | 1.07 ± 0.11 | 0.657 ± 0.028 | 1.3 ± 0.2 | 1.35 ± 0.28 | 1.03 (active) |
| O=C1CCC(=O)N1C1CC2CCC(C1)N2C(=O)c1cnccn1 (configuration not stated) | 0.892 ± 0.056 | 0.903 ± 0.081 | 1.06 ± 0.057 | 1.03 ± 0.053 | 1.22 ± 0.19 | 1.31 ± 0.41 | 0.954 (active) |
| COC(=O)c1cc(NC(=O)c2cc(OC)c(OC)cc2[N+](=O)[O-])cc(C(=O)OC)c1 | 0.99 ± 0.1 | 1.03 ± 0.057 | 0.913 ± 0.074 | 0.999 ± 0.063 | 1.59 ± 0.19 | 1.22 ± 0.091 | 1.01 (active) |
| CCCCNc1ccc(C(=O)OCCN(C)C)cc1.Cl | 0.906 ± 0.12 | 0.983 ± 0.31 | 0.987 ± 0.055 | 0.824 ± 0.039 | 1.15 ± 0.34 | 1.09 ± 0.086 | 1.01 (active) |
| Cc1ccc(C2(c3ccc(C)cc3)CC2C(=O)Nc2ccncc2)cc1 (configuration not stated) | 0.811 ± 0.095 | 0.865 ± 0.076 | 0.908 ± 0.033 | 0.764 ± 0.045 | 1.04 ± 0.09 | 1.02 ± 0.074 | 1 (active) |
| NC(=O)c1ccccc1O | 1.18 ± 0.28 | 1.01 ± 0.051 | 0.978 ± 0.085 | 0.945 ± 0.032 | 1.23 ± 0.14 | 1.19 ± 0.16 | 0.993 (active) |
| CCC(C(=O)N1CCN(CCn2ccnc2-c2ccccc2)CC1)c1ccccc1 (configuration not stated) | 0.982 ± 0.17 | 0.999 ± 0.14 | 1.24 ± 0.076 | 1 ± 0.13 | 1.04 ± 0.24 | 0.956 ± 0.4 | 0.984 (active) |
| [O-][n+]1cccc(CO)c1 | 1.58 ± 0.067 | 1.96 ± 0.16 | 3.03 ± 0.16 | 1.14 ± 0.054 | 1 ± 0.19 | 1.4 ± 0.42 | 0.987 (active) |
| CC12CCC(=O)C=C1C=CC1C2CCC2(C)C1CCC21CCC(=O)O1 (configuration not stated) | 0.781 ± 0.19 | 0.958 ± 0.084 | 0.93 ± 0.059 | 0.963 ± 0.034 | 1.1 ± 0.21 | 1.06 ± 0.12 | 1.01 (active) |
| Cc1ccc(-c2ncc(Cl)cc2-c2ccc(S(C)(=O)=O)cc2)cn1 | 1.03 ± 0.17 | 1.15 ± 0.33 | 0.973 ± 0.054 | 1.05 ± 0.038 | 1.29 ± 0.4 | 1.37 ± 0.1 | 1 (active) |
| CCOc1ccccc1OCCCCOc1ccc(I)cc1 | 1.12 ± 0.18 | 1 ± 0.12 | 0.937 ± 0.11 | 0.967 ± 0.025 | 0.994 ± 0.098 | 1.18 ± 0.17 | 1 (active) |
